Hit rate of the full screen: of about 330,000 compounds, about 5,800 (1.8%) were called active. Cut-off read from the data, not from the text of the source: active = inhibition mostly above about 38% (no sharp cut-off); inactive = mostly below about 40%. Only a selection was taken, and actives are over-represented in it overall.

The target of this test is Orexin/Hypocretin receptor type 1 (Homo sapiens) (UniProt O43613). Nature of the test: blocks the human orexin 1 receptor (AID 485270).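 Note: 0% = agonist challenge alone and 100% = reference antagonist.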 The conditions noted are these: OX1R-expressing cells, FRET antagonist read-out; at 6.6 µM; hits give high values.
Chain of Orexin/Hypocretin receptor type 1 (Homo sapiens) (O43613 whole entry, looked up): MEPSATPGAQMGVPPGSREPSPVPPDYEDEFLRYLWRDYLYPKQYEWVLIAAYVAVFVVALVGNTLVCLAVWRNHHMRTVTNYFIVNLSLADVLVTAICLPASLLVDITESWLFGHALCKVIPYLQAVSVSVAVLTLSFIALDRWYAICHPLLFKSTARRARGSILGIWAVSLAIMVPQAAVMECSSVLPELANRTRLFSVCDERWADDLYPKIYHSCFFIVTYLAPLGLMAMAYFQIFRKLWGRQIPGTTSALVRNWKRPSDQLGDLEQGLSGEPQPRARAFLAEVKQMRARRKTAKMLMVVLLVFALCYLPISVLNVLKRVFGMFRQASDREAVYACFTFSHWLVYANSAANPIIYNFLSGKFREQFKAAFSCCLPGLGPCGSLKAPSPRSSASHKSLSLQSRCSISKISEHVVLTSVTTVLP
What is called inhibition is the drop in the measured response relative to a control, in per cent. Consider `O=C(Cc1ccccc1)n1nc(-c2ccccc2)nc1NCc1ccco1`, for which the inhibition is 16.1% (inactive). The same measure for `N/C(=N\OC(=O)c1ccc([N+](=O)[O-])cc1)c1ccccn1`: 53.4% (inactive). The figure for `O=[N+]([O-])c1ccc(N/N=C2/CCCCC2c2ccccn2)c([N+](=O)[O-])c1` (stereo unspecified) is 49.2% (active); for `COc1cccc(C(=O)OCC(=O)c2[nH]c(C)c(C(C)=O)c2C)c1` it is 12.8% (inactive); for `COc1cc2ccccc2cc1C(=O)Nc1ccc(NC(=O)c2cccs2)cc1` it is 10.3% (inactive). Regarding `Cc1nc2ccccc2n1CC(O)c1ccccc1` (stereo unspecified), the inhibition was 17.1% (inactive).

For `O=C(Cn1cnc2c(OCc3ccccc3)ncnc21)NCCCn1ccnc1`, the inhibition is -0.28% (inactive). The figure for `O=C(NCc1ccco1)C1CCCN(S(=O)(=O)c2cnc[nH]2)C1` (stereo unspecified) is 6.51% (inactive); for `Fc1ccc2[nH]c3c(N4CCSCC4)ncnc3c2c1` it is 85.8% (active). The figure for `O=C(NCCCN1CCOCC1)c1ccc(N2CCCC2)c([N+](=O)[O-])c1` is 52.4% (inactive); for `Cc1cc(OCCCC(=O)NCCN2C(=O)S/C(=C\c3cccnc3)C2=O)ccc1Cl` it is 97.5% (active).

On to `CCOC(=O)C1CCN(CC(=O)Nc2ccc(OC)c(S(=O)(=O)N3CCCCC3)c2)CC1`, for which the inhibition is 7.12% (inactive). The same measure for `Cc1ccccc1-n1nnc2c(=O)oc3ccccc3c21`: 51.9% (active). As for `COc1ccc(Br)cc1CN(C)CC(=O)Nc1cc([N+](=O)[O-])ccc1OC`, the inhibition is 12.8% (inactive). The figure for `Cc1ccc(N2C(=O)N3[C@@H]4c5ccccc5OC[C@@H]4[C@@H](c4ccccc4)[C@@]3(C)C2=O)cc1` is 4.13% (inactive). The same measure for `CCC(C)(C)NC(=O)C(c1ccccn1)N(C(=O)c1csnn1)c1ccccc1` (stereo unspecified): 6.1% (inactive); for `CNC(=O)CN1C(=O)NC(c2ccccc2)(c2ccccc2)C1=O`: 27% (inactive); for `Cc1cc(C)cc(NC(=O)CSCc2cnn(-c3ccccc3)c2-n2cccc2)c1`: 68.1% (inactive). For the compound `CC[n+]1cc(C)ccc1/C=C/c1ccc(N(C)C)cc1`, the inhibition was 52.2% (active). For `C=CCC[C@@H](Cc1ccc(F)cc1)C(=O)OC[C@@H](C)NC(=O)[C@H](CC=C)CC(=O)N(CCO)Cc1ccccc1`, the inhibition is 7.32% (inactive).

`Cc1scc(C(=O)NNC(=S)NCc2ccccc2)c1C`: the inhibition was 11.1% (inactive). The figure for `CCOc1ccc(/C=N/NC(N)=S)cc1` is 27.9% (inactive); for `CC(=O)c1ccc(NC(=O)C2CCCN2S(=O)(=O)c2cccs2)cc1` (stereo unspecified) it is 12% (inactive). The same measure for `O=C(Nc1ccccc1C(=O)Nc1ccncc1)c1ccc([N+](=O)[O-])cc1`: 16.2% (inactive); for `CCN1C(=O)/C(=C2\SC(N3CCCCC3)=NC2=O)c2ccccc21`: 42.2% (active). The figure for `O=C(CCc1ccc(S(=O)(=O)N2CCOCC2)cc1)OCC(=O)c1ccc(Br)cc1` is 4.77% (inactive); for `Cc1noc(C)c1S(=O)(=O)N(CC(=O)Nc1ccc2c(c1)OCCO2)c1ccc(C(C)C)cc1` it is 23.3% (inactive). As to `CN(CCC1CCOCC1)Cc1cn[nH]c1-c1ccc(-c2ccccc2)cc1`, the inhibition is 7.23% (inactive). `C[C@H](NS(=O)(=O)c1ccc(Cl)cc1)C(=O)OCC(=O)N1CCOCC1`: the inhibition was 1.59% (inactive).

For `CC(Sc1ccccc1F)C(=O)Nc1cccc(S(=O)(=O)N2CCOCC2)c1` (stereo unspecified), the inhibition was 9.63% (inactive).

Take `CCc1ccc(C2C(C#N)=C(N)Oc3n[nH]c(CC(=O)OC)c32)cc1` (stereo unspecified): the inhibition was 1.71% (inactive). The figure for `Cc1ccc(S(=O)(=O)NCC(=O)NNC(=O)c2ccc(Br)cc2)cc1C` is 15.8% (inactive). For `COC(=O)c1sccc1NS(=O)(=O)c1ccc(F)cc1F`, the inhibition is -2.44% (inactive).

Take `Cc1c(Cl)cnc(NC(=O)COC(=O)C2CCCC2)c1Cl`: the inhibition is 2.82% (inactive). The same measure for `Cc1ccc2nsnc2c1S(=O)(=O)N1CCCC1C(=O)O` (stereo unspecified): 30.4% (inactive). The same measure for `CCOc1ccccc1Nc1ccc2nonc2c1[N+](=O)[O-]`: 20% (inactive).

With `Cc1ccc(S(=O)(=O)N2CCN(CC(=O)N/N=C/c3cc([N+](=O)[O-])ccc3Cl)CC2)cc1`, the inhibition is 19.3% (inactive). The figure for `Nn1c(SCC(=O)NC2CCCc3ccccc32)nnc1C1CC1` (stereo unspecified) is 8.92% (inactive); for `C=CCNC(=O)c1ccc2c3n(nc2c1)-c1ccc(C)cc1CO3` it is 75% (active). Turning to `Cc1cc(NC(=O)CSc2ncc(C(F)(F)F)cc2Cl)no1`, the inhibition is 0.5% (inactive). On to `O=C(CN1C(=O)NC2(CCCCCC2)C1=O)NCc1ccc(F)cc1`, for which the inhibition was 6.28% (inactive). The figure for `Cc1ccc(S(=O)(=O)N(CC(=O)N2CCc3ccccc3C2)c2cccc(Cl)c2)cc1` is 40% (inactive).

With `COc1ccc(C)cc1NC(=O)CCS(=O)(=O)c1cccc2nonc12`, the inhibition was 48.1% (inactive). The same measure for `Cc1cc(NC(=O)CN2C(=O)NC(CC(C)C)C2=O)no1` (stereo unspecified): 4.3% (inactive); for `COc1cccc(CNC(=O)CN2C(=O)NC(Cc3ccccc3)(c3ccccc3)C2=O)c1` (stereo unspecified): 40.8% (active); for `O=C(Cc1ccccc1)NNS(=O)(=O)c1ccc([N+](=O)[O-])cc1`: 42% (inactive). For the compound `Cc1nn(Cc2ccccc2)c(Cl)c1C(=O)OC1CCOC1=O` (stereo unspecified), the inhibition was 21.6% (inactive). The same measure for `CN(C(=O)c1cccc(NC(=O)C2CCN(C(=O)OC(C)(C)C)CC2)c1)C1CCC1`: 5.08% (inactive); for `CC1CCCCC1NC(=O)COc1ccc(C#N)cc1` (stereo unspecified): 1.71% (inactive).

Turning to `Cc1ccc(S(=O)(=O)NC2CCCCCC2)cc1`, the inhibition is 10.9% (inactive). The figure for `Cc1ccc(-n2[nH]c(C)c(/C=N/N3C(=O)c4cccc5cccc(c45)C3=O)c2=O)cc1` is 67% (active); for `Cc1ccc(C(=O)OCc2nc(N)nc(Nc3ccccc3C)n2)cc1` it is -2.57% (inactive). The figure for `C[C@]12CC[C@H](O)CC1=CCC1C2CC[C@@]2(C)C1CC[C@@H]2NC(=O)CCC(=O)O` (stereo partly specified) is 4.74% (inactive). The figure for `CC(=O)C(CC(=O)N1CCCC1)C(=O)Nc1ccc(Cl)cc1` (stereo unspecified) is -2.02% (inactive); for `O=[N+]([O-])c1cccc(/C=N/Nc2ncc(Br)cn2)c1` it is 25.3% (inactive); for `CC1CCCCC1NC(=O)C1CCCN1S(=O)(=O)c1cccc2nsnc12` (stereo unspecified) it is 73.9% (active). In the case of `CCn1nnc2cc(C(=O)Nc3ccc(C(=O)OC(C)C)cc3)ccc21`, the inhibition is 16.8% (inactive).

On to `O=C(OCC(=O)N1CCCCC1)c1ccc(OC(F)(F)F)cc1`, for which the inhibition was 10.9% (inactive). The same measure for `COc1ccc(C(=O)NC2CCCc3c2cnn3-c2cccc(C)c2C)c(OC)n1` (stereo unspecified): 38.4% (inactive). For `CC1Cc2cc(/C(O)=C3\C(=O)C(=O)N(CCN4CCOCC4)C3c3ccccc3F)ccc2O1` (stereo unspecified), the inhibition was 6.48% (inactive). The same measure for `CN1C(=O)/C(=C\c2cc(Br)cs2)c2ccccc21`: 63.8% (active).

For the compound `CC(C)(C)OC(=O)CNC(=O)c1[nH]cnc1C(=O)N[C@@H](CCCCN)C(=O)OC(C)(C)C`, the inhibition is 10.9% (inactive).

With `C[C@H](NC(=O)c1ccccc1Cl)C(=O)OCC(=O)N1CCN(c2ccccc2)CC1`, the inhibition is 3.17% (inactive). The figure for `COc1ccc(N2C(=O)c3cccc4cccc(c34)C2=O)nn1` is 62.1% (active); for `Cc1cc(NC(=O)COc2ccc([N+](=O)[O-])cc2)no1` it is 3.47% (inactive); for `CN(CC(=O)Nc1ccc(C(N)=O)cc1)S(=O)(=O)c1ccc2c(c1)OCCO2` it is 6.44% (inactive).

For `COc1ccc(/C=C2\SC(=O)N(CCC(=O)NC3CCS(=O)(=O)C3)C2=O)cc1` (stereo unspecified), the inhibition is 49.4% (active). The same measure for `COc1cc(OC)c2c(-c3cccc(-c4cccc(N)c4)c3)cc(=O)oc2c1`: 7.11% (inactive); for `CCCCNC(=O)C(C)N(CCN(C)C)C(=O)CCCCCN1C(=O)NC(c2ccc(Cl)cc2)C(C(=O)OCc2ccccc2)=C1C` (stereo unspecified): 7.69% (inactive); for `Cc1cc(-c2ccc(C)c(S(=O)(=O)Nc3ccc(S(N)(=O)=O)cc3)c2)on1`: 14.9% (inactive).

With `COc1ccc(OC)c(NC(=O)CN(C)CCOc2ccc(Br)cc2)c1`, the inhibition was 38.8% (active). The same measure for `Cc1ccc(C(=O)Cn2cc([N+](=O)[O-])nc2C)cc1`: 16.2% (inactive); for `COc1cc(C(=O)NCC(=O)N2CC=C(c3ccccc3)CC2)cc(OC)c1OC`: 13.7% (inactive); for `C=CCn1c(SCC(=O)Nc2nc3ccccc3s2)nnc1-c1ccccc1O`: 53% (active). The figure for `Cc1ccc(C)c(NC(=O)COC(=O)c2nn(C)c(=O)c3ccccc23)c1` is 4.64% (inactive); for `CC1(C)C/C(=N/Nc2ccc([N+](=O)[O-])cc2[N+](=O)[O-])C(C)(C)O1` it is 7.54% (inactive); for `Cc1ccc(NC(=O)Cn2cnc3c(OCc4ccccc4)ncnc32)cc1C` it is 6.27% (inactive). The same measure for `C/C(N)=C(/C#N)C(=O)COC(=O)c1cc(-c2ccccc2)nc2ccc(Br)cc12`: 8.99% (inactive); for `Cc1ccc(C(=O)OCC(=O)N2CCCCCC2)cc1S(=O)(=O)N1CCOCC1`: 24.3% (inactive).

With `Cc1c(/C=N\NC(=O)c2cc3ccccc3o2)c2ccccc2n1C`, the inhibition was 89.7% (active). The figure for `CCN(C(=O)COC(=O)CCC(=O)c1cccs1)C1CCCCC1` is 3.19% (inactive); for `O=C(OCC(=O)N1CCCCCC1)c1ccc(Cl)nc1` it is 9.15% (inactive).

As to `CCC(CO)Oc1cc(NC(=O)c2cccc(F)c2)c2ncn(C(C)C)c2c1` (stereo unspecified), the inhibition is 10.7% (inactive). The figure for `O=C(Oc1ccccc1C(=S)N1CCCCC1)c1cc([N+](=O)[O-])cc([N+](=O)[O-])c1` is 123% (active). The figure for `CC(=O)Nc1ccc(NC(=O)CSCc2cnn(-c3ccccc3)c2-n2cccc2)cc1` is 39.8% (active); for `CSc1ncccc1C(=O)Nc1cccc(S(=O)(=O)N2CCOCC2)c1` it is 9.4% (inactive).

Source of the values: PubChem BioAssay AID485270 (The Scripps Research Institute Molecular Screening Center, 2010).
